These results are taken from PubChem BioAssay.

One assay concerns the target Albumin (Bos taurus) (UniProt P02769). In words: bovine serum albumin binders on microarray, profiling panel, artefact control for SMM control protein annotation, biochemical, small-molecule microarray, Alexa647 label, 635/667 nm fluorescence (AID 1118).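 Also: score merges 667 nm emission intensity and signal-to-noise per printed compound spot.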 Conditions: BSA-A647 binding, fluorescence 635 nm, higher = more signal.
The nature of assay [1]: small-molecule microarray binders of probe aXIP, primary screen, biochemical, NeuroSMM set, 635/667 nm fluorescence (AID 1119).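 Also: probe is the protein aXip251-270 applied at 1 µg/mL to compound-printed slides; binding of probe to printed compounds measured as 667 nm fluorescence plus signal to noise.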 The following applies: higher = more signal, called active from +8 up or from −8 down.
Assay [2] is described as follows: small-molecule binders of probe aNOTCH3, primary screen, biochemical, small-molecule microarray, 635/667 nm fluorescence (AID 1120).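 Also: probe is a biotin-tagged antibody raised against NOTCH3 rather than NOTCH3 protein; score merges spot fluorescence near 667 nm with spot signal to noise.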 The following applies: higher = more signal.
The nature of assay [3]: small-molecule binders of probe aNOTCH2, primary screen, biochemical, small-molecule microarray, 635/667 nm fluorescence (AID 1121).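 Also: score merges feature fluorescence read at 667 nm with its signal to noise.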 Conditions: higher = more signal.
For assay [4], the target named is Carbonic anhydrase 2 (Homo sapiens) (UniProt P00918). Kind of assay: CAII small-molecule binders, profiling panel, biochemical, small-molecule microarray, Alexa647-labelled CAII (AID 1122). The following applies: CAII-A647 binding fluorescence, higher = more signal.
Assay [5] is described as follows: COS7 lysate on small-molecule microarray, probe aHis, 635 nm (AID 1123).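 Also: z-score combines 667nm fluorescence intensity with signal-to-noise per printed compound spot.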 The following applies: COS7 cell lysate, fluorescence, higher = more signal.
The nature of assay [6]: compound binding in COS7 lysate, probe aLAP1, primary screen, cell lysate, small-molecule microarray (AID 1124).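 Also: lysate comes from COS7 cells expressing LAP1 and is applied at 0.3 µg/mL; score merges spot fluorescence near 667 nm with signal-to-noise over triplicate slides.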 Conditions: probe aLAP1, fluorescence, higher = more signal.
Another assay concerns Sam68 (KHDRBS1). Kind of assay: Sam68 small-molecule binders, primary screen, biochemical, small-molecule microarray, 635 nm fluorescence (AID 1125).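 Also: score merges 667 nm channel intensity with signal to noise over triplicate slides.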 The following applies: small-molecule microarray binding, higher = more signal.
In assay [7] the test system is Chordin-like protein 2 (CHRDL2). Kind of assay: CHRDL2 small-molecule binders, primary screen, biochemical, small-molecule microarray, 635 nm fluorescence (AID 1126).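 Also: printed compound slides probed with Chrdl2 protein at 4 µg/mL for 1 h at 4 C; score merges 667 nm emission intensity with signal to noise over three replicate slides.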 Conditions: small-molecule microarray binding, fluorescence 635 nm; higher = more signal.
The target of assay [8] is Concanavalin-A (Canavalia ensiformis) (UniProt P02866). Kind of assay: ConA small-molecule binders, primary screen, artefact control for SMM control protein annotation, biochemical, small-molecule microarray, Alexa647 label, 635 nm (AID 1127).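 Also: z combines 667 nm emission intensity with signal-to-noise across three replicate slides.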 The following applies: ConA-A647 binding fluorescence, higher = more signal.
Concanavalin-A (Canavalia ensiformis), sequence (P02866 whole entry, looked up): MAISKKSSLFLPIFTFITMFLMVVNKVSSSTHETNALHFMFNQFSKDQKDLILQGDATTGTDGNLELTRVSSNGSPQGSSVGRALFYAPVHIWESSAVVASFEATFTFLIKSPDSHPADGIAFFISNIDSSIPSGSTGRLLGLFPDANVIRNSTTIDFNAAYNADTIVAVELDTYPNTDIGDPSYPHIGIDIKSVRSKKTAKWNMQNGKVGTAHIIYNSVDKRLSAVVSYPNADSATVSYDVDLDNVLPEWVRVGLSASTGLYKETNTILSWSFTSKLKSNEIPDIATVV
Assay [9] in a line: anti-His antibody binders, primary screen, artefact control for SMM control protein annotation, biochemical, small-molecule microarray, 635 nm fluorescence (AID 1128).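 Also: score merges feature fluorescence with signal-to-noise for each printed compound spot.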 The following applies: anti-His Alexa647 antibody binding, higher = more signal.
For assay [10], the system named is Human papillomavirus type 1a E7 protein (residues 1-88). Kind of assay: HPV1a E7 small-molecule binders, primary screen, biochemical, small-molecule microarray, residues 1-88, 635 nm (AID 1129). The following applies: small-molecule microarray binding, fluorescence 635 nm; higher = more signal.
Assay [11] concerns the target Focal adhesion kinase 1 (Homo sapiens) (UniProt Q05397). Kind of assay: small-molecule microarray binders of FAK, primary screen, biochemical, 635/667 nm fluorescence, BSA, DTT (AID 1130).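 Also: composite of spot emission at 667 nm and signal to noise over triplicate slides.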 The following applies: PTK2 binding, 635 nm fluorescence, higher = more signal.
Assay [12] has as its system Fibrinogen (Alexa647-labelled). In words: fibrinogen binders on compound microarrays, profiling panel, artefact control for SMM control-protein annotation, biochemical, small-molecule microarray, 635/667 nm fluorescence (AID 1131).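 Also: z-score merges 667 nm fluorescence with per-spot signal-to-noise over triplicate slides.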 The following applies: fibrinogen-A647 binding fluorescence, higher = more signal.
For assay [13], the target named is Follistatin (Homo sapiens) (UniProt P19883). In words: follistatin binders on small-molecule microarrays, primary screen, biochemical, small-molecule microarray, 635/667 nm fluorescence (AID 1132). Conditions: FST binding, 635 nm fluorescence, higher = more signal.
Follistatin (Homo sapiens), sequence (P19883 whole entry, looked up): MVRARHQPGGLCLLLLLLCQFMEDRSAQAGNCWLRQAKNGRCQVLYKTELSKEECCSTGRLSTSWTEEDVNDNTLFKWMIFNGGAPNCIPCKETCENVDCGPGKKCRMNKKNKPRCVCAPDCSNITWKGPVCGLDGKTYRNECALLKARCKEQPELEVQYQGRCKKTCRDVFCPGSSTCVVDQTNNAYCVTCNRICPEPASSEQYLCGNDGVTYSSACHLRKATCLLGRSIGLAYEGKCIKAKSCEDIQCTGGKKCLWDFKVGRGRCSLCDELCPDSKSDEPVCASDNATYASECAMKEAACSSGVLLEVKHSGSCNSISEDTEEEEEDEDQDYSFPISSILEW
For assay [14], the target named is Fibroblast growth factor 2 (Homo sapiens) (UniProt P09038). In words: FGF2 binders on small-molecule microarrays, primary screen, biochemical, small-molecule microarray, 635/667 nm fluorescence (AID 1133). The following applies: small-molecule microarray binding, FGF2, fluorescence 635/667; higher = more signal.
Fibroblast growth factor 2 (Homo sapiens), sequence (P09038 whole entry, looked up): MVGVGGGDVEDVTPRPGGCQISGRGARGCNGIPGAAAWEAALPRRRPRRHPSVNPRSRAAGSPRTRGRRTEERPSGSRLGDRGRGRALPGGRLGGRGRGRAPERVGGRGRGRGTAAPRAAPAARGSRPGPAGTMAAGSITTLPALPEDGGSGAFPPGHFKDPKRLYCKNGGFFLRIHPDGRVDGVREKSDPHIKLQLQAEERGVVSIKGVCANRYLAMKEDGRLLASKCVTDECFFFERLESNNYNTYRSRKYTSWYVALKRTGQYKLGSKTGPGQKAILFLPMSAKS
Assay [15] in a line: mitochondrial membrane potential change in A549 cells, profiling panel, cell-based, JC-1 fluorescence, basal, 24 h, 100 nL (AID 1138).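 Also: A549 lung adenocarcinoma cells under basal conditions with no added stimulus; test concentration not given here.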 The following applies: higher = more signal.
The subject of a further assay is Lefty1. Kind of assay: Lefty1 binders on small-molecule microarrays, primary screen, biochemical, small-molecule microarray, 635/667 nm fluorescence (AID 1139). Conditions: small-molecule microarray binding, fluorescence 635/667; higher = more signal.
Assay [16] deals with wheat germ agglutinin (Triticum aestivum), Alexa647-labelled. In words: wheat germ agglutinin binders on compound microarrays, profiling panel, artefact control for SMM control-protein annotation, biochemical, small-molecule microarray, 635/667 nm fluorescence (AID 1140).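 Also: score merges 667 nm feature emission with signal to noise over triplicate slides.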 The following applies: WGA-A647 binding, 635 nm fluorescence, higher = more signal.
The target in assay [17] is Luciferin 4-monooxygenase (Photinus pyralis) (UniProt P08659). Kind of assay: firefly luciferase enzyme inhibitors, primary screen, biochemical, luminescence, purified enzyme, 2006 set (AID 1141).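 Also: cell-free assay with purified firefly luciferase at 100 ng per well in PBS; test concentration not given here.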 The following applies: SteadyGlo luminescence, 30 min, higher = more signal, called active from +8 up or from −8 down.
Luciferin 4-monooxygenase (Photinus pyralis), sequence (P08659 whole entry, looked up): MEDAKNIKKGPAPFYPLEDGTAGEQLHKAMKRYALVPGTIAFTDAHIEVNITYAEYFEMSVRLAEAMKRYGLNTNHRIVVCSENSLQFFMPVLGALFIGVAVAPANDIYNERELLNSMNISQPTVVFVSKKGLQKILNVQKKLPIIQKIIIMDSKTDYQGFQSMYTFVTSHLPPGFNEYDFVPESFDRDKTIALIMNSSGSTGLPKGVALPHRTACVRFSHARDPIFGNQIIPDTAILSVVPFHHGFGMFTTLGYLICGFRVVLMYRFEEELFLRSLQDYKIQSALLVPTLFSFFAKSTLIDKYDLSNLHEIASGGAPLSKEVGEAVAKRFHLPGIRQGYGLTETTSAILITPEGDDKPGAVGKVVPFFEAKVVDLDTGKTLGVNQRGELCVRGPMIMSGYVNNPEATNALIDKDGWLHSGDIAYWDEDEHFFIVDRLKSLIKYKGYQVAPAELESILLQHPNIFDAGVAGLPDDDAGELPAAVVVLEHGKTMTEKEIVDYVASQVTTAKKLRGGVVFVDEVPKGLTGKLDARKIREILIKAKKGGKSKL

Active and inactive are the calls of the source.

Focal adhesion kinase 1 (Homo sapiens), sequence (Q05397 whole entry, looked up): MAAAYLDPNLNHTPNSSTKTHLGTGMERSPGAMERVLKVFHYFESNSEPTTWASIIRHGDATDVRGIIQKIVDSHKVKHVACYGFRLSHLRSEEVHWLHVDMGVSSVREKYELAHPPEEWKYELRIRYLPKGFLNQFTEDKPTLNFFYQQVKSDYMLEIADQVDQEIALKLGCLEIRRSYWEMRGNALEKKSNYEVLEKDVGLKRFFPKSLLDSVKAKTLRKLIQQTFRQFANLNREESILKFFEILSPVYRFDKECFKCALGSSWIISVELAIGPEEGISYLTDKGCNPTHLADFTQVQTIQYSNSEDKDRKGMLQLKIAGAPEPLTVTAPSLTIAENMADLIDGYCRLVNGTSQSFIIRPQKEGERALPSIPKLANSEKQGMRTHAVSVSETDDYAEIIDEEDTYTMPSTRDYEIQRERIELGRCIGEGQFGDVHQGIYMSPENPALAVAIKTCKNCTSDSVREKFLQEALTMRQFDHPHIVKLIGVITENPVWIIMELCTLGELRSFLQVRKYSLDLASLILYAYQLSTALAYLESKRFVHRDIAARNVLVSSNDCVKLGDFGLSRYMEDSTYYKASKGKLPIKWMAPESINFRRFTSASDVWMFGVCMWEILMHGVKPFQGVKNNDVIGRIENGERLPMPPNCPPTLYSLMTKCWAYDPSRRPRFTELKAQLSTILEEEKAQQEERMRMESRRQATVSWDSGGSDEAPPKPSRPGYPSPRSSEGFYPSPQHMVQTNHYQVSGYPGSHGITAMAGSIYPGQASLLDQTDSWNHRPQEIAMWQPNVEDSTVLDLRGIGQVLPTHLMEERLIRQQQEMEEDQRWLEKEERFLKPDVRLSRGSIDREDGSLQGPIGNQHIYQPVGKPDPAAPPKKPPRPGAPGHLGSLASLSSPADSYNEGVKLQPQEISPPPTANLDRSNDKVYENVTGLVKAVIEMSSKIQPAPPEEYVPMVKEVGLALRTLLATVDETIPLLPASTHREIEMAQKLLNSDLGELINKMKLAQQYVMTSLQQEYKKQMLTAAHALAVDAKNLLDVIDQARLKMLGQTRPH
Albumin (Bos taurus), sequence (P02769 whole entry, looked up): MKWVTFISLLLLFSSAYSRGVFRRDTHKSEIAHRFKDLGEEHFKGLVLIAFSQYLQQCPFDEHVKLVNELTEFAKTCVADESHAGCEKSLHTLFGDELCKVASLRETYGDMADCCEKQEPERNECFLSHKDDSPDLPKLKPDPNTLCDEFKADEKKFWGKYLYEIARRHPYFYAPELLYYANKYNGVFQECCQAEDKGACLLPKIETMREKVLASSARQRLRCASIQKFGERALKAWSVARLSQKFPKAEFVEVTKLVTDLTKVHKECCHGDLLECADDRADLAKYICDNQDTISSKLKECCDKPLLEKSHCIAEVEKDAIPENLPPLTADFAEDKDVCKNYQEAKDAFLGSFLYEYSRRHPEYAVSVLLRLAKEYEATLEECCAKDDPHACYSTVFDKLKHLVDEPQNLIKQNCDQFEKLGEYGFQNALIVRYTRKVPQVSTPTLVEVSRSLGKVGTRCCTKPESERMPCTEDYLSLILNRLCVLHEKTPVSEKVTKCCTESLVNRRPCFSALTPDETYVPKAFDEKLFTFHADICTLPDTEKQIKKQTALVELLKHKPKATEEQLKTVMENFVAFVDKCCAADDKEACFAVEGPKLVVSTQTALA

As to `CCCC[C@@H]1C[C@H]1[C@@H](NC(=O)Cc1ccccc1)c1ccc(-c2ccccc2)cc1`, the composite z-score in the assay with Albumin (Bos taurus) is 0.83; in assay [2], -0.006; in assay [3], -0.0242; in [4], 0.66; in [5], 2.02; in [6] it was -0.273. For the same compound, the composite z-score is 0.214 in the assay with Sam68 (KHDRBS1); -0.436 in assay [7]; 0.453 in assay [8]; 0.272 in assay [9]; 1.12 in assay [10]; 0.913 in [11]. For the same compound, the composite z-score in assay [12] is 0.655; in assay [13], -0.173; in [14], -0.405; in the assay with Lefty1, -0.0127; in [16], 0.0864. Besides, the composite Z-score in assay [1] was 0.378 (inactive). In addition, the z-score in [15] is 0.629; in assay [17], 0.624 (inactive).
For `CC(=O)c1ccc(C(O)C2C=CC3C(=O)N(c4ccccc4)C(=O)C3N2Nc2ccc(C#N)cc2)cc1` (stereo not given), the composite z-score is 0.962 with Albumin (Bos taurus); 0.119 in assay [2]; -0.0023 in [3]; 0.759 in assay [4]; 2.46 in assay [5]; -0.1 in assay [6]. The composite z-score in the assay with Sam68 (KHDRBS1) is 1.1; in [7], -0.624; in [8], 1.13; in assay [9], 0.631; in [10], 1.01; in [11], 1.27. Further, the composite z-score in assay [12] was 0.72; in [13], -0.111; in assay [14] it was 0.196; in the assay on Lefty1 it was -0.253; in [16] it was 0.714. Also, the composite Z-score in assay [1] is 0.824 (inactive). Further, the values for the z-score in assay [15] and in [17] were 0.0866 and -0.0334 (inactive), respectively.
With `O=C1NC(=O)C2C1C=CC(C(O)CCc1ccccc1)N2Nc1ccc(Cl)cc1Cl` (stereo not given), the composite z-score with Albumin (Bos taurus) was 0.709; in assay [2], -0.142; in assay [3], 0.345; in [4] it was 0.79; in assay [5], 2.25; in assay [6], 0.925. The composite z-score in the assay with Sam68 (KHDRBS1) is 0.969; in assay [7] it was -1.3; in assay [8] it was -0.0165; in [9], 0.371; in assay [10], 1.18; in [11], 1.11. The composite z-score in assay [12] was 0.363; in assay [13], 0.0611; in [14], -0.83; in the assay with Lefty1, -0.556; in assay [16], 1.07. In addition, in [1], the composite Z-score was 0.118 (inactive). Besides, the results for the z-score in assay [15] and in assay [17] were -0.267 and 0.369 (inactive), respectively.
As for `O=C1O[C@H](c2ccccc2)[C@H](c2ccccc2)N2[C@H]1[C@@H](C(=O)Nc1nc3ccccc3s1)[C@]1(C(=O)Nc3ccccc31)[C@H]2c1ccc(OCCO)cc1`, the composite z-score in the assay with Albumin (Bos taurus) is 0.471; in assay [2], 0.23; in assay [3], -0.0895; in [4], 0.546; in [5], 0.823; in [6], 0.328. Besides, the composite z-score in the assay with Sam68 (KHDRBS1) worked out at 1.3; in assay [7] it was 0.608; in [8], 1.12; in [9], 1.55; in assay [10], 1.19; in [11], 0.522. Besides, the composite z-score in assay [12] is 1.01; in assay [13], 1.45; in [14] it was 1.18; in the assay with Lefty1, 1.2; in assay [16], -0.0258. The composite Z-score in assay [1] is -0.393 (inactive). Besides, the z-score was -2.15 in [15] and -4.2 (inactive) in assay [17].
Turning to `CN(C)C(=O)[C@]1(CCS(=O)(=O)c2ccccc2)N=C(c2ccc(OCCCO)cc2)O[C@@H]1c1ccccc1N=[N+]=[N-]`, the composite z-score with Albumin (Bos taurus) was determined as 0.963; in assay [2], 0.545; in assay [3] it was 0.111; in [4], 0.689; in [5], 2.93; in assay [6], 0.108. For the same compound, the composite z-score in the assay with Sam68 (KHDRBS1) is 1.29; in assay [7], 0.555; in [8], 1.16; in assay [9], 1.21; in assay [10], 1.27; in [11], 1.46. Moreover, the composite z-score in assay [12] was 1.02; in [13] it was 1.44; in assay [14] it was 0.943; in the assay with Lefty1 it was 0.762; in assay [16], 0.941. Also, in [1], the composite Z-score is -0.0275 (inactive). Besides, the values for the z-score in assay [15] and in assay [17] were 1.08 and -12.3 (active), respectively.
